The values below come from PubChem BioAssay (NCI).

The structures appear in SMILES notation. Compounds without any hit were thinned out: in the full panel of roughly 79,000, 15% have a hit. A number with no mark means an inactive call. The source made the active and inactive calls. No stated cut-off is given here; in the data, active means growth inhibition above about 70%; inactive means the rest.

One experiment in a line: NCI Yeast Anticancer Drug Screen. Data for the mlh1 rad18 strain (AID 175). To be noted: S. cerevisiae mlh1 rad18 strain growth inhibition; at 50.0 µM (retest, dose inferred, filed as 5.0); hits give high values. The procedure, abridged: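 Cells of a genetically altered yeast strain, deficient in DNA damage repair, were treated with compound. Their growth was then compared with that of vehicle-treated cultures to give inhibition.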
`CCCC(C)(COC(N)=O)COC(=O)NC1CC1` (stereo not given): the growth inhibition is 7%.

Regarding `O=C(O)C(CSC(c1ccccc1)c1ccccc1)NC(=O)C(c1ccccc1)c1ccccc1` (stereo not given), the growth inhibition was 88% (active).

Turning to `CC1=CC2CC(C)=C(CC[C@]3(C)CC[C@H]([C@@H](C)C(=O)O)OO3)C(C)(C)C2CC1` (stereo not given in full), the growth inhibition was 98% (active).

Turning to `O=[N+]([O-])/C=C/c1c(Cl)cccc1Cl`, the growth inhibition is 99% (active).

As for `O=[n+]1c2ccccc2n([O-])c2ccccc21.[Cl][Cu][Cl]`, the growth inhibition is 98% (active).

For `CC(=O)C(CN1CCOCC1)C(c1ccccc1)c1c(O)c2ccccc2oc1=O` (stereo not given), the growth inhibition was 81% (active).

For the compound `CC(C)c1oc(=O)cc2c1C(O)C1OC(=O)C3(C)C(O)C4OC4C2(C)C13` (stereo not given), the growth inhibition was 86% (active).

As to `C#CCN1C(=O)N(CC#C)C(=O)C(CC#C)(C(CC=C)c2ccccc2)C1=O` (stereo not given), the growth inhibition is 97% (active).

Regarding `COC(=O)C1c2c(C)cc3n2C(C=CC3)C1C(=O)OC` (stereo not given), the growth inhibition is 54%.

Consider `[Cl][Hg][c]1ccc(Cl)s1`, for which the growth inhibition was 99% (active).

Take `N#CC(Cl)(Cl)CCl`: the growth inhibition was 38%.

Take `O=C1CCC(=O)N1SC(Cl)(Cl)Cl`: the growth inhibition is 18%.

Take `CCCC(=O)O.CCCC(=O)O.CCCC(=O)O.CCCC(=O)O.[Rh].[Rh]`: the growth inhibition was 52%.

As for `CC(CCC/C=C/CCCN(C)C(=N)N)CC(C)C1OC(=O)C(C)C(O)/C=C/C(C)C(O)C(C)C(O)C(C)C(O)CCCC(O)CC2(O)OC(CC(OC(=O)CC(=O)O)CC(O)CC(O)C(C)C(O)/C=C/C=C/C1C)CC(O)C2O` (stereo not given), the growth inhibition is 99% (active).

As for `OC(CN(CCCl)CCCl)C(O)C(O)C(O)CN(CCCl)CCCl` (stereo not given), the growth inhibition is 95% (active).

As to `O=[N+]([O-])c1ccc(CS(=O)(=O)C(Cl)Cl)o1`, the growth inhibition is 90% (active).

Turning to `CC(C)c1cc([N+](=O)[O-])cc([N+](=O)[O-])c1O`, the growth inhibition was 90% (active).

With `O=P(c1cccc(C(F)(F)F)c1)(c1cccc(C(F)(F)F)c1)c1cccc(C(F)(F)F)c1.O=P(c1cccc(C(F)(F)F)c1)(c1cccc(C(F)(F)F)c1)c1cccc(C(F)(F)F)c1.[Cl][Sn]([Cl])([Cl])[Cl]`, the growth inhibition is 81% (active).

`COc1cc(N(CC(C)Br)CC(C)Br)ccc1N=Nc1ccccc1C(=O)O` (stereo not given): the growth inhibition was 94% (active).

Consider `C(=P(c1ccccc1)(c1ccccc1)c1ccccc1)[P+](c1ccccc1)(c1ccccc1)c1ccccc1.[Cl][Fe]([Cl])([Cl])[Br]`, for which the growth inhibition was 99% (active).

For `COc1ccc2c(c1)CCC(N1CCCC(=O)C1)C2` (stereo not given), the growth inhibition was 29%.

Take `C1CCNCC1.O=C([CH-]C(=O)C(F)(F)F)c1ccc2c(c1)C(=O)c1ccccc1-2.O=C([CH-]C(=O)C(F)(F)F)c1ccc2c(c1)C(=O)c1ccccc1-2.O=C([CH-]C(=O)C(F)(F)F)c1ccc2c(c1)C(=O)c1ccccc1-2.O=C([CH-]C(=O)C(F)(F)F)c1ccc2c(c1)C(=O)c1ccccc1-2.[Eu+3]`: the growth inhibition was 69%.

In the case of `O=C1C(=O)C(Br)(Br)C(Br)=C1Br`, the growth inhibition is -4%.

In the case of `CN(C)C(=S)Nc1nnc(NC23CC4CC(CC(C4)C2)C3)s1`, the growth inhibition is 48%.

Take `C[CH2][Hg]`: the growth inhibition was 99% (active).

For the compound `c1cc2n[pH]nc2cn1` (stereo not given), the growth inhibition is 6%.

With `CCC[CH2][Sn]1([CH2]CCC)[O]CC(Cc2ccccc2)[O]1` (stereo not given), the growth inhibition was 97% (active).

With `Clc1ccccc1C#[C][Hg][C]#Cc1ccccc1Cl`, the growth inhibition was 76% (active).

`CC12CCC3C(CC=C4CC(SC(=N)N)CCC43C)C1CCC2=O` (stereo not given): the growth inhibition is 31%.

In the case of `COc1ccccc1/C=C/[N+](=O)[O-]`, the growth inhibition was 99% (active).

In the case of `ClC(CN1CCCCC1)C(Cl)c1ccccc1` (stereo not given), the growth inhibition was 57%.

Consider `CCC[CH2][Sn]1([CH2]CCC)[O]CC(CN2CCCCC2)[O]1` (stereo not given), for which the growth inhibition was 96% (active).

With `COC1OC(CO)C(O)C(O)[CH]1[Hg][Cl]` (stereo not given), the growth inhibition was 99% (active).

Consider `ClC1=C(Cl)C2(Cl)C(Cl)CC1(Cl)C2(Cl)Cl` (stereo not given), for which the growth inhibition is 2%.

In the case of `[Hg][c]1ccccc1`, the growth inhibition is 53%.

As for `O=[N+]([O-])c1cccc(SC(Cl)(Cl)Cl)c1`, the growth inhibition was 99% (active).

Consider `CC1=C(O)C(=O)C=C2C1=CC=C1[C@@]2(C)CC[C@@]2(C)[C@@H]3C[C@](C)(C(=O)O)CC[C@]3(C)CC[C@]12C`, for which the growth inhibition was 97% (active).

`CCC[CH2][Sn]1([CH2]CCC)[O]C2C(O)OC(CO)C(O)C2[O]1` (stereo not given): the growth inhibition is 99% (active).

Regarding `O=[As]c1ccccc1O` (stereo not given), the growth inhibition is 98% (active).

Turning to `CC[PH+](CC)CC.[Cl][Au]`, the growth inhibition is 99% (active).

The same experiment, now with this note: S. cerevisiae mlh1 rad18 strain growth inhibition; at 50.0 µM; hits give high values.
For `CCCC(C)(COC(N)=O)COC(=O)NC1CC1` (stereo not given), the growth inhibition is -2%.

Consider `O=C(O)C(CSC(c1ccccc1)c1ccccc1)NC(=O)C(c1ccccc1)c1ccccc1` (stereo not given), for which the growth inhibition was 97.1% (active).

As for `CC1=CC2CC(C)=C(CC[C@]3(C)CC[C@H]([C@@H](C)C(=O)O)OO3)C(C)(C)C2CC1` (stereo not given in full), the growth inhibition is 91.4% (active).

Turning to `O=[N+]([O-])/C=C/c1c(Cl)cccc1Cl`, the growth inhibition is 99.2% (active).

Turning to `O=[n+]1c2ccccc2n([O-])c2ccccc21.[Cl][Cu][Cl]`, the growth inhibition was 99% (active).

Take `CC(=O)C(CN1CCOCC1)C(c1ccccc1)c1c(O)c2ccccc2oc1=O` (stereo not given): the growth inhibition was -13.5%.

Turning to `CC(C)c1oc(=O)cc2c1C(O)C1OC(=O)C3(C)C(O)C4OC4C2(C)C13` (stereo not given), the growth inhibition is 18.4%.

For the compound `C#CCN1C(=O)N(CC#C)C(=O)C(CC#C)(C(CC=C)c2ccccc2)C1=O` (stereo not given), the growth inhibition is 53.4%.

Regarding `COC(=O)C1c2c(C)cc3n2C(C=CC3)C1C(=O)OC` (stereo not given), the growth inhibition was -3.5%.

`[Cl][Hg][c]1ccc(Cl)s1`: the growth inhibition is 98.6% (active).

Turning to `N#CC(Cl)(Cl)CCl`, the growth inhibition is 2.5%.

Consider `O=C1CCC(=O)N1SC(Cl)(Cl)Cl`, for which the growth inhibition was 99.5% (active).

Consider `CCCC(=O)O.CCCC(=O)O.CCCC(=O)O.CCCC(=O)O.[Rh].[Rh]`, for which the growth inhibition is 24.1%.

Regarding `CC(CCC/C=C/CCCN(C)C(=N)N)CC(C)C1OC(=O)C(C)C(O)/C=C/C(C)C(O)C(C)C(O)C(C)C(O)CCCC(O)CC2(O)OC(CC(OC(=O)CC(=O)O)CC(O)CC(O)C(C)C(O)/C=C/C=C/C1C)CC(O)C2O` (stereo not given), the growth inhibition was 92.8% (active).

As to `OC(CN(CCCl)CCCl)C(O)C(O)C(O)CN(CCCl)CCCl` (stereo not given), the growth inhibition is 82.1% (active).

For `O=[N+]([O-])c1ccc(CS(=O)(=O)C(Cl)Cl)o1`, the growth inhibition was 95.6% (active).

Regarding `CC(C)c1cc([N+](=O)[O-])cc([N+](=O)[O-])c1O`, the growth inhibition is 80.7% (active).

Take `O=P(c1cccc(C(F)(F)F)c1)(c1cccc(C(F)(F)F)c1)c1cccc(C(F)(F)F)c1.O=P(c1cccc(C(F)(F)F)c1)(c1cccc(C(F)(F)F)c1)c1cccc(C(F)(F)F)c1.[Cl][Sn]([Cl])([Cl])[Cl]`: the growth inhibition is 61.1%.

Consider `COc1cc(N(CC(C)Br)CC(C)Br)ccc1N=Nc1ccccc1C(=O)O` (stereo not given), for which the growth inhibition was 80.2% (active).

In the case of `C(=P(c1ccccc1)(c1ccccc1)c1ccccc1)[P+](c1ccccc1)(c1ccccc1)c1ccccc1.[Cl][Fe]([Cl])([Cl])[Br]`, the growth inhibition is 99.4% (active).

For the compound `COc1ccc2c(c1)CCC(N1CCCC(=O)C1)C2` (stereo not given), the growth inhibition was 25.1%.

On to `C1CCNCC1.O=C([CH-]C(=O)C(F)(F)F)c1ccc2c(c1)C(=O)c1ccccc1-2.O=C([CH-]C(=O)C(F)(F)F)c1ccc2c(c1)C(=O)c1ccccc1-2.O=C([CH-]C(=O)C(F)(F)F)c1ccc2c(c1)C(=O)c1ccccc1-2.O=C([CH-]C(=O)C(F)(F)F)c1ccc2c(c1)C(=O)c1ccccc1-2.[Eu+3]`, for which the growth inhibition is 49.1%.

With `O=C1C(=O)C(Br)(Br)C(Br)=C1Br`, the growth inhibition is 96.8% (active).

Regarding `CN(C)C(=S)Nc1nnc(NC23CC4CC(CC(C4)C2)C3)s1`, the growth inhibition was 97% (active).

In the case of `C[CH2][Hg]`, the growth inhibition is 52.2%.

Regarding `c1cc2n[pH]nc2cn1` (stereo not given), the growth inhibition is 43.5%.

On to `CCC[CH2][Sn]1([CH2]CCC)[O]CC(Cc2ccccc2)[O]1` (stereo not given), for which the growth inhibition is 88.5% (active).

In the case of `Clc1ccccc1C#[C][Hg][C]#Cc1ccccc1Cl`, the growth inhibition is 19.4%.

Turning to `CC12CCC3C(CC=C4CC(SC(=N)N)CCC43C)C1CCC2=O` (stereo not given), the growth inhibition was 59.6%.

In the case of `COc1ccccc1/C=C/[N+](=O)[O-]`, the growth inhibition is 99% (active).

Regarding `ClC(CN1CCCCC1)C(Cl)c1ccccc1` (stereo not given), the growth inhibition is 35.1%.

For `CCC[CH2][Sn]1([CH2]CCC)[O]CC(CN2CCCCC2)[O]1` (stereo not given), the growth inhibition was 87% (active).

Take `COC1OC(CO)C(O)C(O)[CH]1[Hg][Cl]` (stereo not given): the growth inhibition was 98.8% (active).

Regarding `ClC1=C(Cl)C2(Cl)C(Cl)CC1(Cl)C2(Cl)Cl` (stereo not given), the growth inhibition was 83.7% (active).

In the case of `[Hg][c]1ccccc1`, the growth inhibition is 99.3% (active).

On to `O=[N+]([O-])c1cccc(SC(Cl)(Cl)Cl)c1`, for which the growth inhibition is 99.3% (active).

Turning to `CC1=C(O)C(=O)C=C2C1=CC=C1[C@@]2(C)CC[C@@]2(C)[C@@H]3C[C@](C)(C(=O)O)CC[C@]3(C)CC[C@]12C`, the growth inhibition is 84% (active).

For the compound `CCC[CH2][Sn]1([CH2]CCC)[O]C2C(O)OC(CO)C(O)C2[O]1` (stereo not given), the growth inhibition is 98.6% (active).

For `O=[As]c1ccccc1O` (stereo not given), the growth inhibition was 96.5% (active).

With `CC[PH+](CC)CC.[Cl][Au]`, the growth inhibition is 90.8% (active).
